Assay results: PubChem BioAssay
Where “and” joins values, the source holds several entries; their conditions need not be identical. Equal values may be shown once. Calls of active or inactive are those of the source. Unless noted, no stated cut-off is given here; in the data, active means inhibition above about 80%; inactive means the rest.

Legend:
[1] = sensitizers of A549 cells to miR-34 induction, primary screen, imaging, A549 dox-inducible miR-34, nuclei and caspase counts (AID 1347080;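 active means compounds whose cell count with miR-34 switched on is under 0.7 times the count with it off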); conditions: A549 miR-34 inducible, Hoechst nuclei count, 48 h
[2] = survival rescue of mitochondrial mutant cells in low glucose, primary screen, MELAS cybrids, Rieske KO mouse fibroblasts, CellTiter-Glo (AID 1508586;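 active means mean z-score across replicates of 1.96 or higher in either the MELAS or the Rieske mutant cell line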;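 further: z relative to plate mean and SD of compound and empty wells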)
[3] = LFS_MB_P medulloblastoma growth inhibition, cell-based, chromothripsis tumors, cisplatin or BGB combos (AID 1671449); conditions: LFS_MB_P medulloblastoma cells;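 further: cells exposed for 96 hours; 0% = vehicle DMSO and 100% = killing by high DMSO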
[4] = HDN33 neuroblastoma growth inhibition, cell-based, chromothripsis tumors, cisplatin or BGB combos (AID 1671450); conditions: HDN33 neuroblastoma cells, stronger effect = higher value;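 further: cells exposed to compound for four days; 0% = vehicle DMSO and 100% = cell killing by high DMSO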
[5] = ICB984 medulloblastoma cell growth inhibition, synergistic combos for chromothripsis tumors, cisplatin or BGB combos (AID 1671451; call rule not given here;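 further: cells exposed for 96 hours before readout; 0% = vehicle DMSO and 100% = killing by high DMSO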); conditions: ICB984 medulloblastoma cells, drug combinations, stronger effect = higher value
[6] = LFS_MB_1R medulloblastoma cell growth inhibition, synergistic combos for chromothripsis tumors, cisplatin or BGB combos (AID 1671452); conditions: LFS_MB_1R medulloblastoma cells, stronger effect = higher value;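 further: cells exposed for 96 hours before readout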
[7] = HTB85 osteosarcoma cell growth inhibition, synergistic combos for chromothripsis tumors, BGB or cisplatin IC20 combos (AID 1671453); conditions: HTB85 osteosarcoma cells, drug combinations, stronger effect = higher value;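 further: cells exposed for 96 hours before readout; 0% = vehicle DMSO and 100% = high DMSO killing control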
[8] = CRL2098 osteosarcoma cell growth inhibition, synergistic combos for chromothripsis tumors, BGB or cisplatin IC20 combos (AID 1671454); conditions: CRL2098 osteosarcoma cells, drug combinations, stronger effect = higher value;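 further: cells exposed for 96 h before readout; 0% = vehicle DMSO and 100% = killing by high DMSO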
[9] = HD-MB03 medulloblastoma cell growth inhibition, synergistic combos for chromothripsis tumors, BGB or cisplatin IC20 combos (AID 1671455; in the data active means inhibition above about 83%;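 further: 0% = vehicle DMSO and 100% = high DMSO as cytotoxic control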); conditions: HD-MB03 medulloblastoma cells, stronger effect = higher value
[10] = UWB1.289 ovarian carcinoma cell growth inhibition, synergistic combos for chromothripsis tumors, BGB or cisplatin combos (AID 1671456); conditions: UWB1.289 ovarian carcinoma cells, stronger effect = higher value;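 further: cells exposed to compound for four days; 0% = vehicle DMSO and 100% = killing by high DMSO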
[11] = LFS_MB_2R medulloblastoma cell growth inhibition, synergistic combos for chromothripsis tumors, cisplatin combos (AID 1671457); conditions: LFS_MB_2R medulloblastoma cells, stronger effect = higher value;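 further: cells exposed to compound for four days before readout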
[12] = MDA-MB-436 breast carcinoma cell growth inhibition, synergistic combos for chromothripsis tumors, BGB or cisplatin combos (AID 1671458; call rule not given here;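 further: cells exposed for 96 hours; 0% = vehicle DMSO and 100% = killing by high DMSO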); conditions: MDA-MB-436 breast carcinoma growth inhibition, drug combinations, stronger effect = higher value
[13] = UWB1.289_BRCA1 ovarian cancer growth, cell-based, BGB or cisplatin combinations (AID 1671459); conditions: UWB1.289 BRCA1 ovarian carcinoma, drug combinations, stronger effect = higher value
[14] = human astrocyte viability loss, single and combined drugs, cytotoxicity control for chromothriptic childhood tumor combination screen, cell-based, BGB or cisplatin IC20 combos (AID 1671460); conditions: Human astrocytes, drug combinations, stronger effect = higher value;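 further: cells exposed to compounds for 96 hours before viability readout; 0% = vehicle and 100% = killing control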
[15] = growth inhibition of BT084 medulloblastoma cells, cell-based, ICGC_MB145, cisplatin and BGB IC40 combos (AID 1671461); conditions: drug combinations, stronger effect = higher value;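 further: cells exposed to drugs for 96 hours; 0% = vehicle DMSO and 100% = high DMSO full killing control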
[16] = growth inhibition of RCMB18 medulloblastoma cells, cell-based, cisplatin and BGB IC40 combos (AID 1671462); conditions: stronger effect = higher value;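 further: cells exposed to compound for four days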
[17] = growth inhibition of CRL1545 osteosarcoma cells, cell-based, cisplatin and BGB IC20 combos (AID 1671464); conditions: stronger effect = higher value;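 further: cells exposed to compound for 96 hours before readout; 0% = vehicle DMSO and 100% = high DMSO killing control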
[18] = hESC survival regulators, cell-based (AID 493140; call rule not given here;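 further: cells exposed to compounds for four days before counting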); conditions: human embryonic stem cell survival screen; stronger effect = higher value
[19] = liver-stage malaria parasite growth inhibition, primary screen, cell-based, HepG2, luciferase luminescence, HepG2 viability (AID 624349; in the data active means parasite load remaining mostly below about 12%, no sharp cut-off; inactive means mostly above about 10%;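 further: 100% = mean of DMSO negative control wells on the same plate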); conditions: P. berghei liver stage in HepG2, luciferase luminescence, concentration not given here; parasite load remaining: stronger effect = lower value; viability: measured here: HepG2 viability without parasites
[20] = stronger effect = lower value, cell number ratio, induced over uninduced
[21] = measured here: relative caspase fold change +Dox/-Dox
[22] = measured here: total cells with miR-34 induction, stronger effect = lower value
[23] = measured here: total cells without miR-34 induction
[24] = MELAS cybrid survival, CellTiter-Glo 48 h, stronger effect = higher value
[25] = Rieske KO mouse fibroblast survival, CellTiter-Glo 72 h
[26] = measured here: combination with BGB IC40, at 0.05 µM
[27] = measured here: with BGB IC20 combination, at 0.5 µM
[28] = measured here: with cisplatin IC20 combination, at 0.5 µM
[29] = measured here: combination with cisplatin, at 0.5 µM
[30] = measured here: combination with cisplatin, at 5 µM

Nc1ccn(C2OC(CO)C(O)C2(F)F)c(=O)n1 (configuration not stated)
fold change [1, 20]: 1.02 (inactive)
fold change [1, 21]: 0.857
cell count [1, 22]: 1840
cell count [1, 23]: 1810
z-score [2, 24]: 2.35 (active)
z-score [2, 25]: -0.225
inhibition ([3]; at 0.5 µM, stronger effect = higher value): 12.8% (inactive) and -24.1% (inactive) and -14.5% (inactive)
inhibition ([3]; measured here: combination with BGB IC20, at 0.005 µM): -8.46% and 7.63% and 14%
inhibition ([3]; measured here: combination with BGB IC40, at 0.005 µM): -8.25% and -29.3% and -2.14%
inhibition [3, 26]: -22.1% and -15.3% and -25.2%
inhibition ([3]; measured here: combination with cisplatin, at 0.5 µM, stronger effect = higher value): 91.7% and -25.4% and 35.7%
inhibition ([3]; measured here: combination with cisplatin, at 5 µM, stronger effect = higher value): 65.8% and 67.6% and 88%
inhibition ([4]; BGB combo, at 5 µM): 86.4% and 89.9% and 88.8%
inhibition ([4]; at 0.5 µM): 87.6% (active) and 87.3% (active) and 83.2% (active)
inhibition ([4]; cisplatin combo, at 5 µM): 81.7% and 86.5% and 82.8%
inhibition [4, 27]: 88.2% and 89.8% and 84.6%
inhibition [4, 28]: 86.2% and 82.4% and 79.7%
inhibition ([4]; single agent, at 5 µM): 88.8% and 90% and 87.7%
inhibition ([5]; BGB IC20 combo, at 0.005 µM): -3.49% and -7.36% and -23.1%
inhibition ([5]; BGB IC40 combo, at 0.005 µM): -5.04% and 4.53% and 16%
inhibition ([5]; BGB IC40 combo, at 0.05 µM): 26% and 33.4% and 30.2%
inhibition ([5]; at 0.5 µM): -22.9% (inactive) and -37.1% (inactive) and -18.5% (inactive)
inhibition ([5]; cisplatin combo, at 0.05 µM): 26% and 30.8% and 27.7%
inhibition ([5]; cisplatin combo, at 0.5 µM): -43.1% and -45% and -7.88%
inhibition ([5]; cisplatin combo, at 5 µM): -24% and -19.7% and -23.1%
inhibition ([5]; measured here: 5 uM single agent, at 5 µM): -32.2% and -6.79% and -21%
inhibition ([6]; at 0.5 µM): -17.1% (inactive) and -7.38% (inactive) and 7.19% (inactive)
inhibition [6, 26]: -7.29% and 0.139% and -43.6%
inhibition [6, 29]: 49.7% and 24.2% and 32.2%
inhibition [6, 30]: 66.7% and 77.2% and 68.3%
inhibition ([7]; at 0.5 µM): 86.6% (active) and 90.3% (active) and 89.1% (active)
inhibition ([7]; measured here: with BGB IC20, at 0.5 µM): 76.2% and 85.7% and 83.4%
inhibition ([7]; measured here: with BGB IC20, at 5 µM): 72.1% and 73.5% and 75.1%
inhibition ([7]; measured here: with cisplatin IC20, at 0.5 µM): 91.2% and 91.9% and 89.4%
inhibition ([7]; measured here: with cisplatin IC20, at 5 µM): 90.4% and 93.2% and 92.8%
inhibition ([7]; single agent, at 5 µM): 92.2% and 93.6% and 92.8%
inhibition ([8]; at 0.5 µM): 68.5% (inactive) and 65.4% (inactive) and 40.8% (inactive)
inhibition ([8]; measured here: combination with BGB at IC20, at 0.5 µM): 53% and 49.8% and 5.09%
inhibition ([8]; measured here: combination with cisplatin at IC20, at 0.5 µM): 70.5% and 84.6% and 51.6%
inhibition ([9]; at 0.5 µM): 92.5% (active) and 91.3% (active)
inhibition ([9]; measured here: combo with BGB at IC20, at 0.5 µM): 87.4% and 87.6% and 86.6%
inhibition ([9]; measured here: combo with cisplatin at IC20, at 0.5 µM): 96.8% and 96.7% and 96%
inhibition ([10]; at 0.5 µM): 36.9% (inactive) and 40.6% (inactive) and 36.4% (inactive)
inhibition ([10]; measured here: inhibition with BGB combination, at 0.05 µM): -8.95% and 6.66% and -8.78%
inhibition ([10]; measured here: inhibition with cisplatin combination, at 0.05 µM): 34.8% and 31% and 33.4%
inhibition ([11]; at 0.5 µM): -9.87% (inactive) and -8.63% (inactive) and -0.27% (inactive)
inhibition [11, 29]: 22.8% and 20.6% and 41.7%
inhibition [11, 30]: 40.3% and 52.4% and 57.5%
inhibition ([12]; at 0.5 µM): 67.3% (inactive) and 69.9% (inactive) and 70.3% (inactive)
inhibition ([12]; measured here: BGB combination, at 0.5 µM): 56.1% and 61.1% and 59%
inhibition ([12]; measured here: BGB combination, at 5 µM): 58% and 56% and 66.5%
inhibition ([12]; measured here: cisplatin combination, at 0.5 µM): 71.9% and 76.1% and 74.4%
inhibition ([12]; measured here: cisplatin combination, at 5 µM): 77.8% and 78.1% and 78.7%
inhibition ([13]; BGB combination, concentration series, at 5 µM): 71.1% and 55.2% and 80.4%
inhibition ([13]; at 0.5 µM): 43.5% (inactive) and 49.4% (inactive) and 43.9% (inactive)
inhibition ([13]; cisplatin combination, concentration series, at 5 µM): 101% and 97.9% and 125%
inhibition ([14]; at 0.5 µM): 70% (inactive) and 73.6% (inactive) and 72.6% (inactive)
inhibition ([14]; measured here: combo with BGB IC20, at 0.5 µM): 71.3% and 72.2% and 72.3%
inhibition ([14]; measured here: combo with cisplatin IC20, at 0.5 µM): 58.6% and 65% and 62%
inhibition ([15]; at 0.5 µM): -11% (inactive) and -2.39% (inactive) and 3.77% (inactive)
inhibition ([15]; cisplatin combination, at 0.5 µM): 30.6% and 26.6% and 14.1%
inhibition ([15]; cisplatin combination, at 5 µM): 52.1% and 55.8% and 69.2%
inhibition ([15]; measured here: BGB IC40 combination 0.05 uM, at 0.05 µM): -18.1% and -16.5% and -27.6%
inhibition ([15]; single agent, at 5 µM): 11.1% and 16.6% and 14.7%
inhibition ([16]; at 0.5 µM): 5.91% (inactive) and 3.99% (inactive) and 14.1% (inactive)
inhibition ([16]; cisplatin combo, at 5 µM): 85.9% and 82.9%
inhibition ([16]; measured here: BGB IC40 combination, at 0.05 µM): -10.4% and -39% and -30%
inhibition [16, 29]: 68.2% and 64.5% and 57.4%
inhibition ([16]; single agent, at 5 µM): 10.1% and 16.5% and 18.8%
inhibition ([17]; at 0.5 µM): 65.3% (inactive) and 70.4% (inactive) and 61.5% (inactive)
inhibition [17, 27]: 73.4% and 66.6% and 67.9%
inhibition [17, 28]: 61.3% and 72.3% and 57.7%
inhibition ([17]; single agent, at 0.05 µM): 71.8% and 61.1% and 53.4%
inhibition ([17]; single agent, at 5 µM): 87.7% and 91.1% and 81.7%

Nc1nc(=S)c2ncn([C@@H]3O[C@H](CO)[C@@H](O)[C@H]3O)c2[nH]1
survival [18]: 1.25 (inactive)
parasite load remaining [19]: 64.1% (inactive) and 72.9% (inactive)
viability [19]: 36.6% and 69.4%
fold change [1, 20]: 1.04 (inactive)
fold change [1, 21]: 1.52
cell count [1, 22]: 2980
cell count [1, 23]: 2870
z-score [2, 24]: 3.35 (active)
z-score [2, 25]: -0.524

CCCCC[C@H](O)/C=C/[C@@H]1[C@@H](C/C=C\CCCC(=O)O)[C@@H](O)C[C@H]1O (tested in a mixture with another compound)
survival [18]: 6.75 (inactive)
parasite load remaining [19]: 74.8% (inactive) and 88.7% (inactive)
viability [19]: 111% and 88.8%
fold change [1, 20]: 0.919 (inactive)
fold change [1, 21]: 1.17
cell count [1, 22]: 8520
cell count [1, 23]: 9270
z-score [2, 24]: -0.0339 (inactive)
z-score [2, 25]: -1.21
